Here are results for 44 molecules from PubChem BioAssay AID720709 (National Center for Advancing Translational Sciences (NCATS), 2013).

In all, about 360,000 compounds went through this assay and about 520 (0.14%) were called active. About 3% were inconclusive and are not listed. What follows is part of a selection rich in actives, with near analogues and random picks from the rest. Unmarked numbers belong to inactive results. Calls come from the whole dose curve; as a rule, active = well fitted inhibition curve with a large enough effect; inconclusive = small, poorly fitted or top-dose-only effect; inactive = no such curve, though single readings can be large or run the other way.
Potency is the fitted concentration of half-maximal effect.

Rap guanine nucleotide exchange factor 3 (Homo sapiens), sequence (O95398 whole entry, looked up): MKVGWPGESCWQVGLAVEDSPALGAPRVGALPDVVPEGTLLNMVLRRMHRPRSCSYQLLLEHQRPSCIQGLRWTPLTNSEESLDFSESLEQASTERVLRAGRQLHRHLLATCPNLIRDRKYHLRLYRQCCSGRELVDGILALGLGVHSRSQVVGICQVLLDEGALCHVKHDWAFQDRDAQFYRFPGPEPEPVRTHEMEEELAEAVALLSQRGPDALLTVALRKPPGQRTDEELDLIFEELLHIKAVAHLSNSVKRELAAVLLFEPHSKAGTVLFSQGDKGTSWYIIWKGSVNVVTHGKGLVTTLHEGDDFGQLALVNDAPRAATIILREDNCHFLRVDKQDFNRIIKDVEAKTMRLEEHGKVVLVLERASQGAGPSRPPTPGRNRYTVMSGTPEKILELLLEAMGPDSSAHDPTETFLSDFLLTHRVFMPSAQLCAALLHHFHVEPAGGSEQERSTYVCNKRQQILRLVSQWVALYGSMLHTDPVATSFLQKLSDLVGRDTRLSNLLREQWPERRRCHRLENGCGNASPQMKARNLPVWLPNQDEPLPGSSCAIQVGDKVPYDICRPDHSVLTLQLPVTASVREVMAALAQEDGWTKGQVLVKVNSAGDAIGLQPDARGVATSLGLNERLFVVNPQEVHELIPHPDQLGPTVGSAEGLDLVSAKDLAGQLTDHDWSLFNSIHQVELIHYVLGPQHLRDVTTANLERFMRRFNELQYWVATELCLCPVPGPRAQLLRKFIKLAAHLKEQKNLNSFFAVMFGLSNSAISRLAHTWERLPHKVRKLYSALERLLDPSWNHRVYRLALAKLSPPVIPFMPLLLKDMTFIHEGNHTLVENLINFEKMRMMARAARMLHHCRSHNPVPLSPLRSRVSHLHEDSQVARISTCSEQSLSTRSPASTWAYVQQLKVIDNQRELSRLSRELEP

This assay concerns the target Rap guanine nucleotide exchange factor 3 (Homo sapiens) (UniProt O95398). The experiment in a line: qHTS for Antagonist of cAMP-regulated guanine nucleotide exchange factor 3 (EPAC1): primary screen.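 For activity change, negative = inhibition: plate controls were vehicle for no effect and positive control for full effect.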 Note: nearly all actives have a fitted effect of over 50% in size. The note with it: EPAC1 GEF assay, Rap1b-BODIPY-GDP exchange fluorescence; series mostly up to 115 µM; activity change, negative = inhibition: at the top concentration. The text has this:
In multi-cellular eukaryotic organisms, the effects of cAMP are transduced by two ubiquitously-expressed intracellular cAMP receptors, the classic protein kinase A/cAMP-dependent protein kinase (PKA/cAPK) and the more recently discovered exchange protein directly activated by cAMP/cAMP-regulated guanine nucleotide exchange factor (EPAC/cAMP-GEF). Both PKA and EPAC are ubiquitously expressed in all tissues, and an increase in intracellular cAMP levels will lead to the activation of both PKA and EPAC. Therefore, careful dissections of the individual role and relative contribution of EPAC and PKA within the overall cAMP signaling in various model systems are critical for further elucidating the mechanism of cAMP signaling. To date no EPAC-specific antagonists and agonist, as well as isoform-specific agonists have been reported, and developing EPAC-specific pharmacological probes to determine the physiological functions that EPAC play in the overall cAMP-mediated signaling remains a major challenge within the research field. Furthermore, identified regulators of EPAC may lead to new mechanism-based therapeutic strategies specifically targeting the EPAC / cAMP-signaling components as EPAC has been implicated to play important roles in major human pathological conditions such as diabetes, heart disease, and cancer. This qHTS will be used to screen the Molecular Libraries Small Molecule Repository (MLSMR) as a concentration-titration series using the NCGC unique quantitative screening (qHTS) platform to find inhibitors for EPAC1. In addition, this assay will also be used as a counterscreen for the EPAC2 qHTS. This fluorescent based assay is developed and validated for EPAC1 that measures exchange using EPAC effector Rap1 complex with BODIPY-GDP, a GDP analog with a tethered fluorophores. Inhibitors are identified by monitoring the change in fluorescence signal as the exchanged free BODIPY-GDP has a reduced fluorescence compared to Rap1-bound BODIPY-GDP. Decrease in signal (inhibition) is the desired outcome for the EPAC1 antagonist while no activity in this assay is desired for the EPAC2 antagonist counterscreen. de Rooij, J., Zwartkruis, F. J., Verheijen, M. H., Cool, R. H., Nijman, S. M., Wittinghofer, A., and Bos, J.L. (1998) Nature 396, 474-477 [2] Kawasaki, H., Springett, G. M., Mochizuki, N., Toki, S., Nakaya, M., Matsuda, M., Housman, D. E., and Graybiel, A. M. (1998) Science 282, 2275-2279 NIH Chemical Genomics Center [NCGC] NIH Molecular Libraries Probe Centers Network [MLPCN] MLPCN Grant: NS066510 Assay Submitter (PI): Xiaodong Cheng, The University of Texas, Medical Branch
Briefly, three uL of reagents (100 nM EPAC1, 250 nM RAP1B-BODIPY-GDP, 50 uM GDP) were dispensed into a 1536-well Greiner black solid-bottom medium binding assay plate. Controls and test compounds (23 nL) were transferred to the plate via a Kalypsys pin tool equipped with a 1536-pin array. The plates were centrifuged at 1,000 rpm for 15 seconds followed by 5 minute incubation at room temperature. The assay plates were read at 5 minute intervals for 30 minutes in the ViewLux plate reader using 480nm excitation and 540nm emission filters. The results were normalized to the […] positive control ATA and DMSO.
In general terms: qHTS replaces the single test concentration by a dilution series.
As for `COc1ccc(C(=O)NCC[N+](C)(C)C)cc1`, the “activity change, negative = inhibition” value is 4.59%. Take `CCOC(=O)[C@]12CCCC=C1N(CCC1=CCCCC1)C(=O)[C@H](CC(=O)N1CCSCC1)C2`: the “activity change, negative = inhibition” value was -11.1%. Consider `O=C1C(Sc2cccc(F)c2)=C[C@@]2(O)CC[C@@H](O)[C@]1(Sc1cccc(F)c1)[C@H]2O`, for which the “activity change, negative = inhibition” value is -1.01%. Take `C[N+](C)(C)CCNC(=O)c1c[nH]c2ccccc12`: the “activity change, negative = inhibition” value was -10.3%. Still for that read-out and setting: the figure for `COc1ccc(C2=NN(C(=O)c3ccccc3C(=O)O)C(c3ccccc3O)C2)cc1` (centres undefined) is 1.95%.

Consider `CCC(C)Cn1c(O)cc2nn(-c3nc4ccccc4s3)c(=O)c-2c1C` (centres undefined), for which the Potency was 50.1 µM (active). As for `Cc1cc2nc(-c3ccc(F)cc3)c(Cc3ccsc3)n2c(C)c1Br`, the “activity change, negative = inhibition” value was 7.15%. As to `O=c1[nH]c(SCc2cccc(F)c2)nc2ccccc12`, the “activity change, negative = inhibition” value was -4.22%. The same measure, in the same setting: the figure for `Cc1cc(Br)cn2c(Cc3ccccc3C(F)(F)F)c(-c3ccc(Cl)cc3)nc12` is -8.75%.

In the case of `CCC(c1nc2ccccc2[nH]1)n1c(=O)c(-c2cccs2)nc2ccccc21` (centres undefined), the “activity change, negative = inhibition” value was 12.6%. For `COC(=O)c1ccc2nc(-c3ccc(F)cc3)c(Cc3ccc(C)cc3)n2c1`, the “activity change, negative = inhibition” value is 4.03%. On the same count and under the same terms, for `CCCCCc1c(-c2ccc(OC)c(OC)c2)ncn1CCc1ccccc1OC` the value was -9.08%; for `Nc1[nH]c(C(=O)c2ccccc2)c(-c2ccncc2)c1C(=O)NCc1cccc2ccccc12`, 7.33%. Same read-out and setting: the figure for `COc1cccc(-c2nc3nc(C)cc(C)n3c2NC2CCCCC2)c1` is -3.19%. As for `Cc1cccc(C)c1NC(=O)C(c1cccc(F)c1)N1CCN(C)CC1` (centres undefined), the “activity change, negative = inhibition” value is 6.48%.

`CCOC(=O)c1c(C)[nH]c(C(=O)OCC(=O)N2CCCC2=O)c1C`: the “activity change, negative = inhibition” value is -3.83%.

As for `CC1(C)OC(=O)C2=C(C[C@@H](C3CCCCC3)O[C@@H]2c2ccc(Cl)cc2)O1`, the “activity change, negative = inhibition” value is -25.4%. The same measure, in the same setting: for `Cc1ccc2nc(-c3ccco3)c(Cc3cccc(Cl)c3)n2c1` the value was -18.2%; for `COC(=O)C[C@@H]1C=C[C@@H](NC(=O)c2ccc3c(c2)OCO3)[C@@H](CO)O1`, -14.3%; for `COC(=O)[C@@]12C[C@@H](CC(=O)N3CCC(c4ccccc4)CC3)C(=O)N(Cc3ccccc3)C1=CCC(C)(C)C2`, 6.68%. On the same count and under the same terms, for `COc1ccc(N2c3ccccc3CN(Cc3ccccc3)[C@@H](C)[C@H]2Cc2ccc(-c3ccccc3)cc2)cc1` the value was 18.8%.

With `C#CCOCCOCCOCCNc1nc(N2CCN(C(=O)CCCCCCCCCCNC(=O)[C@H]([C@@H](C)CC)n3cc(CCCCN=C(N)N)nn3)CC2)nc(N2CCN(C(=O)CCCCCCCCCCNC(=O)[C@H](CO)n3cc(CCCSC)nn3)CC2)n1`, the Potency was 44.7 µM (active). Consider `Nc1[nH]c(C(=O)c2ccccc2)c(-c2ccc(Br)cc2)c1C(=O)NC1CC1`, for which the “activity change, negative = inhibition” value is -28.1%. `CCCCCCN1CCN(C2CN(Cc3cn(CCCCCC)nn3)S(=O)(=O)C2)CC1` (centres undefined): the “activity change, negative = inhibition” value is -19.2%. For `COC(=O)C[C@H]1C=C[C@H](NC(=O)c2ccc(F)cc2)[C@@H](CO)O1`, the “activity change, negative = inhibition” value was -26.1%. In the case of `CCOC(=O)N1CCN(C(=O)C[C@@H]2C[C@@]3(C(=O)OC)CC(C)(C)CC=C3N(Cc3ccco3)C2=O)CC1`, the “activity change, negative = inhibition” value is 12.7%. The same measure, in the same setting: the figure for `COC(=O)[C@@]12C[C@@H](CC(=O)NCCCCc3ccccc3)C(=O)N(Cc3ccccc3)C1=CCC(C)(C)C2` is 0.731%.

Take `COc1cccc(/C=N/Nc2ccc(S(=O)(=O)Nc3ccccc3C(=O)O)cc2[N+](=O)[O-])c1O`: the Potency is 25.1 µM (active).

Regarding `CCC(CC)C(C(=O)NC1CCCC1)N1CCN(c2cc(C)nc3ccccc23)CC1` (centres undefined), the “activity change, negative = inhibition” value is 1.74%. `O=c1ccc2c(-c3ccccc3S(=O)(=O)O)c3ccc(O)c(O)c3oc-2c1O`: the Potency was 56.2 µM (active).

With `CCOC(=O)[C@]12CCCC=C1N(CCC1=CCCCC1)C(=O)[C@H](CC(=O)N1CCN(C(=O)c3ccco3)CC1)C2`, the “activity change, negative = inhibition” value was 1.32%. As for `O=C(NCc1ccc(F)cc1F)[C@@H]1CCCN1C(=O)[C@@H]1CCCN1C(=O)c1cccc(Cl)c1`, the “activity change, negative = inhibition” value is 5.96%.

Consider `CCCCc1c(-c2ccc(Br)cc2)ncn1CCc1ccccc1OC`, for which the “activity change, negative = inhibition” value is -8.85%.

`O=C(NCc1ccccn1)[C@@H]1CCCN1C(=O)[C@@H]1CCCN1C(=O)c1ccccc1`: the “activity change, negative = inhibition” value is -19.8%.

With `COC(=O)[C@]12CCCCC=C1N(Cc1ccccc1)C(=O)[C@H](CC(=O)NCc1ccc(C)o1)C2`, the “activity change, negative = inhibition” value is -8.27%. As for `CC(C)(C)NC(=O)C(CCc1ccccc1)n1c(=O)c(-c2ccccc2)nc2ccccc21` (centres undefined), the “activity change, negative = inhibition” value was -7.46%. In the case of `COc1ccc(C(C(=O)NCc2ccccc2)n2c(=O)c(-c3ccccc3)nc3ccccc32)cc1` (centres undefined), the “activity change, negative = inhibition” value was -4.62%. As to `O=c1[nH][nH]c2c1[C@H](c1ccc(Cl)cc1)O[C@H](CCc1ccccc1)C2`, the “activity change, negative = inhibition” value is -17.2%. Take `CC(=O)OCC(C)n1c(=O)c2ccccc2n1C(C)=O` (centres undefined): the “activity change, negative = inhibition” value was 14.3%. `CCOC(=O)N1CCN(C(=O)C[C@@H]2C[C@@]3(C(=O)OC)CCCCC=C3N(CCC3=CCCCC3)C2=O)CC1`: the “activity change, negative = inhibition” value was -16.7%.

In the case of `O=C(C[C@H]1CC[C@H]2[C@@H](COC[C@H](O)CN2C(=O)c2ccccn2)O1)N1CCN(c2ccccc2)CC1`, the “activity change, negative = inhibition” value is 10.9%. On the same count and under the same terms, the figure for `Cc1[nH]c2ccccc2c1C(=O)c1cc([C@H](NC(=O)OC(C)(C)C)C(C)C)sc1N` is -13.3%; for `O=C1Nc2ccccc2-n2nnnc2C1N1CCN(c2cccc(C(F)(F)F)n2)CC1` (centres undefined) it is -11.1%; for `O=C(C[C@H]1CC[C@@H](NC(=O)c2ccncc2)[C@@H](CO)O1)NCC1CC1` it is -10.8%.
